Values joined by “and” are separate entries in the source; they are usually repeats but may differ in a detail not shown here. Equal entries are not always repeated. Compounds without any hit were thinned out: in the full panel of roughly 83,000, 20% have a hit.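 Treatment: one concentration, 48 hours, 96-well format. Scoring: percent growth, with anything below 10 considered active.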 Active and inactive are the calls of the source.

The subject of this assay is MDA-MB-468 breast. The experiment in a line: NCI-60 one-dose screen, 48 h (100 = growth as untreated, 0 = no growth, -100 = all killed). The note with it: 10 µM unless noted.
As to `COc1ccc2nc3cc(Cl)ccc3c(NCCCNCCC(C)O)c2c1` (stereo not given), the growth is -54% (active).

`COC(=O)CNC(=O)[C@]12CCC(C)(C)C[C@H]1C1=CC[C@@H]3[C@@]4(C)Cc5c([nH]c6ccccc56)C(C)(C)[C@@H]4CC[C@@]3(C)[C@]1(C)CC2`: the growth is 102% (inactive).

For the molecule `COc1nc(N)nc(-n2c(-c3ccc(C)cc3)nc3ccccc32)c1NCc1ccc(C)cc1`, the growth is 98.6% (inactive).

Consider `CCCCCCCCCCCCCCCCCc1nccn1CCO`, for which the growth was 91.5% (inactive).

In the case of `O=S(=O)(Nc1ccc(Cl)cc1)c1ccc(-c2cnc(C3CC3)o2)cc1`, the growth is -27.7% (active).

`NCC(O)C(O)C(O)C(O)CO` (stereo not given): the growth is 98.7% (inactive).

With `Clc1ccc(/C=N/Nc2nc3ccccc3s2)c(Cl)c1`, the growth was 89.3% (inactive).

With `O=c1cc(-c2ccccc2)[nH]c2ncc(-c3ccc(F)cc3)n12`, the growth is 83% (inactive).

In the case of `N=C1c2nc3n(c2C(=O)c2nc4n(c21)CCCC4)CCCC3`, the growth is 68.1% (inactive).

As to `Cc1cc(NC(=O)CSCC(=O)O)no1`, the growth was 114% (inactive).

For `Cc1cc(O)c(C(C)C)cc1N`, the growth was 8.67% (active) and -40.1% (active).

`COc1cc2nc(Cl)nc(Nc3cccc(C4=Nc5c(N)nc(N)nc5NC(c5ccccc5)C4)c3)c2cc1OC` (stereo not given): the growth was 96.5% (inactive).

Regarding `Cc1ccccc1CNC(=O)C1CN(c2ccc(Cl)cc2)N(c2ccc(Cl)cc2)C1=O` (stereo not given), the growth was 83.2% (inactive).

For `Cc1cc(Br)ccc1-n1cc(C#N)c(N)c1C(=O)c1ccc(Br)cc1`, the growth was 93.4% (inactive).

Take `CN1CCN(Cc2ccc(NC(=O)c3cncc(C#Cc4cnc(N)c5ncccc45)c3)cc2C(F)(F)F)CC1`: the growth was -43.8% (active).

Take `CCCCCCCCNC(=O)C(C)C`: the growth was 85.4% (inactive).

As to `O=c1ccc2nc(-c3ccccn3)nn(-c3ccccc3)c-2c1`, the growth is -32.1% (active).

For the molecule `CC[N+](CCCCCCCCCC[N+](CC)(c1ccccn1)c1ccccn1)(c1ccccn1)c1ccccn1`, the growth is -1.91% (active).

In the case of `CCN(CC)CCOc1nc2ccccc2c2c1-c1ccc(OC)cc1C2=O`, the growth was 14.3% (inactive).

For the molecule `COc1ccc([C@H]2[C@H](O)C(=O)N2c2cc(OC)c(OC)c(OC)c2)cc1O`, the growth is 5.56% (active).

Consider `O=C(CCN1C(=O)c2ccccc2C1=O)Nc1ccc(Cl)cc1`, for which the growth is 116% (inactive).

As for `CCN(c1ccccc1)S(=O)(=O)c1cc([N+](=O)[O-])ccc1Cl`, the growth was -4.6% (active).

With `Cc1cc(-c2ccccc2)nc2ccccc12`, the growth was 100% (inactive).

As for `Cc1nc2sc(C(=O)Nc3cccc4ccccc34)c(N)c2cc1C(O)c1ccccc1` (stereo not given), the growth was 18.1% (inactive).

On to `O=Nc1c(O)c(Cl)cc2ccccc12`, for which the growth was -7.81% (active).

Turning to `CN1CCN(C(=O)c2ccc(NC(=O)Nc3ccc(-c4nc(N5CCOCC5)c5cccn5n4)cc3)cc2)CC1`, the growth was -60.7% (active).

For `COc1cc(F)c(/C=C/c2cc(/C=C/c3cc(OC)c(OC)cc3F)n(-c3cc(F)cc(F)c3)n2)cc1OC`, the growth was -37.6% (active).

`N=C(N)c1ccc(-c2ccc(-c3cc(F)cc(F)c3)o2)nc1`: the growth was 85.3% (inactive).

In the case of `Cc1cc(SC#N)cc(C(C)(C)C)c1O`, the growth was 105% (inactive).

In the case of `O=C(CN1CCN(C(=O)c2ccccc2)CC1)Nc1ccccc1SCc1ccccc1`, the growth is 56.4% (inactive).

On to `NCCSC(C[N+](=O)[O-])c1ccccc1Cl` (stereo not given), for which the growth is 10.2% (inactive).

As to `CC(C)c1ccc(C(=O)Nc2sc3c(c2C(N)=O)CCC(=O)C3)cc1`, the growth was -47.6% (active).

As for `OC(c1cc2cc(Cl)c(Cl)cc2c2cc(C(F)(F)F)ccc12)C1CCCCN1` (stereo not given), the growth was -92.2% (active).

As to `O=C(Nc1ncc(Cc2cc(C(F)(F)F)ccc2Cl)s1)C(=S)N1CCOCC1`, the growth was 84.3% (inactive).

With `COC(=O)C1(O)NC(=C(C#N)C#N)C(C#N)=C1C(=O)c1ccc(OC)c(OC)c1` (stereo not given), the growth is 110% (inactive).

Consider `Cc1nnc2nc(N)[nH]n2c1=O`, for which the growth is 108% (inactive).

Take `COc1cccc(/C=C2\COc3ccc(-c4ccccc4)cc3C2=O)c1`: the growth was 7.82% (active).

As to `C#Cc1nc(C(=O)NCCCCCCC(=O)NO)cs1`, the growth was -33.8% (active).

Consider `N#Cc1ccc(NC(=O)Nc2nc3ccc(OC(F)(F)F)cc3s2)cc1`, for which the growth is -2.64% (active).

For `Cc1noc(C)c1-c1ccc2nc(NC(=O)[C@H]3CCN(C#N)C3)cn2c1`, the growth is 57.3% (inactive).

(Values after PubChem BioAssay (NCI).)
